Abeta rescue: restores growth of yeast expressing A-beta42 peptide; yeast expressing A-beta42, growth rescue, OD600, 48 h; response scale: 0% DMSO, 100% iron-clioquinol control; Potency, µM (top dose mostly 46.1 µM), usual class: activators; actives 0.063% (n = 410,000); further: nearly all actives have a fitted effect of over 55% in size
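Yeast A-beta toxicity model in growth medium with pinned compounds, 48 h at 30 C; growth read as absorbance at 600 nm. Normalized to FeCl3/clioquinol equimolar mix (positive) and DMSO (negative).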
aSyn yeast inh: rescues yeast growth from alpha-synuclein toxicity; AID 652106; Yeast expressing alpha-synuclein, growth rescue, BacTiter-Glo, 24 h; Potency, µM (highest dose often 46.1 µM), inactives show at the highest dose growth rescue (activation), actives largely listed as activators; actives 0.14% (n = 370,000); further: % of control where 0% means no effect; nearly all actives have a fitted effect of over 65% in size
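Readout is rescue of growth in alpha-synuclein-expressing yeast, so inhibitors of toxicity appear as activators. Growth after 24 hr at 30 deg C in galactose medium is quantified by luminescence.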
TDP-43 yeast inh: rescues yeast growth from TDP-43 toxicity; Potency, µM (doses to about 46.1 µM), for the others: top-dose growth rescue (activation), most hits filed as activators; TDP-43 expressing yeast growth rescue, BacTiter-Glo, 24 h; AID 652104; actives 1.8% (n = 410,000); further: % of control where 0% means no effect; nearly all actives have a fitted effect of over 50% in size
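Galactose-induced TDP-43 yeast, OD600=0.02, compound pinned; 24 hr, 30 deg C; BacTiter-Glo luminescence for growth. Inhibitors of TDP-43 toxicity read as activators.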
FUS suppressor: suppressors of FUS proteinopathy in yeast. S. cerevisiae FUS-expressing, growth rescue, OD600, 24 h. Potency, µM (highest dose often 76.6 µM), most hits filed as activators. actives 0.24% (n = 390,000). AID 1347120;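 further: plate controls were DMSO vehicle for no effect and reference control for full effect; nearly all actives have a fitted effect of over 55% in size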
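Absorbance at 600 nm, taken 24hr after compound addition, measured rescue of FUS-yeast growth at 30C. Induction used 2% galactose with seeding at OD 0.005. Controls: CP55940 from 92uM final, DMSO only.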
The depositor's hits bear a star; i = inactive; ? = inconclusive; / = no result shown; [ ] = another dose, or the depositor's remark. Compounds with a hit are over-represented: about 2.1% of the library has one in this group of screens. The call rests on the fitted dose curve; in most records, active means well fitted curve in the direction sought with a large enough effect; inconclusive means small, poorly fitted or top-dose-only effect, or another doubt; inactive means no such curve, though single readings can be large; an effect the other way counts as inactive or inconclusive. Potency means the concentration at half of the fitted maximal effect.

SMILES | Abeta rescue | aSyn yeast inh | TDP-43 yeast inh | FUS suppressor
COc1ccc(OC)c(NC(=O)c2ccc(NC(C)=O)cc2)c1 | i | 2.0% | -4.8% | i
O=C(CN1CCCN(Cc2ccccc2F)S1(=O)=O)Nc1ccc(F)c(Cl)c1 | ? | / | 11.2µM* | i
Cn1c(=O)cc(OCCCC(=O)Nc2cc(-c3cn[nH]c3)ccn2)c2ccccc21 | / | / | / | i
Cn1cccc1C(=O)OCC(=O)Nc1cc(C(C)(C)C)nn1-c1ccccc1 | i | 6.6% | 35.5µM* | i
CC(=O)c1c2c3c(c(Br)ccc3n(C)c1=O)C(=O)c1ccccc1-2 | i | 0.0% | -22.3% | i
COc1ccc(C(=O)C2(C(=O)Nc3cc(C)cc(C)c3)CC(c3ccccc3C(F)(F)F)=NO2)cc1 (configuration not stated) | / | / | / | i
Cc1cc(Cl)ccc1OCC(=O)NNC(=O)C1CCN(c2ncnc3sc(C)c(C)c23)CC1 | i | 0.8% | 22.4µM* | ?
COCCCNc1nc2ccccc2nc1NS(=O)(=O)c1cccc(C)c1 | i | -5.5% | 14.1µM* | i
COc1ccccc1C(=O)NC1(C(F)(F)F)C(=O)Nc2c1c(=O)[nH]c(=O)n2-c1ccc(F)cc1 (configuration not stated) | i | -8.5% | -4.9% | i
COc1ccc(-c2noc(=O)n2Cc2ccccc2F)cc1 | i | 5.6% | 12.6µM* | i
COc1ccc(Cl)cc1C1=CC(=O)C[C@H](c2ccc(F)cc2)C1 | i | 1.6% | 12.6µM* | i
CCN(C(=O)c1cnc(N2CCN(c3ncccn3)CC2)c2ccccc12)c1cccc(Cl)c1 | i | -18.3% | ? | i
NC(=O)C1CCN(C(=S)c2ccc(-c3ccc(Br)cc3)o2)CC1 | i | -5.5% | -8.0% | i
O=C1NC(=O)/C(=C/c2ccc3c(c2)OC(F)(F)O3)S1 | / | -38.7% | / | /
CC(OC(=O)c1ccccc1OCC(=O)Nc1ccc(Br)cc1)C(=O)NC1CCCC1 (configuration not stated) | / | -0.9% | / | /
O=C(OC12CCCN(C1)/C(=C/c1ccncc1)C2)C1CCCCC1 (configuration not stated) | / | / | / | i
COc1ccc2cc3cc(C(=O)N(C)C4CCCCC4)oc3nc2c1 | i | 12.8% | 17.8µM* | i
COCCCNC(=O)C[C@@H]1C(=O)N(CCc2ccc(Cl)cc2)C2=CCCCC[C@]21C(=O)OC | / | / | / | i
CC(=NNC(=S)N1CC2CCC(CC2)C1)c1ccccn1 | i | 22.0% | 22.4µM* | i
CCOc1ccc(CNC(=O)CCS(=O)(=O)c2cc3c(cc2Cl)NC(=O)CO3)cc1OC | i | / | 7.4% | i
Cc1cccnc1Nc1nc(-c2ccccn2)cs1 | i | ? | ? | i
Cc1ccc(NC(=O)C2COc3ccccc3O2)c(C)c1 (configuration not stated) | i | 2.4% | 11.2µM* | i
c1ccc(Cn2nnnc2C(c2ccccc2)N2CCN(Cc3ccncc3)CC2)cc1 (configuration not stated) | / | 7.5% | / | /
CCOc1ccccc1-c1nc(-c2ccncc2)no1 | i | 10.1% | 17.8µM* | i
COc1cc(NC(=O)c2ccccc2Cl)c2ncccc2c1 | i | 2.6% | 20µM* | i
SMILES | Abeta rescue | aSyn yeast inh | TDP-43 yeast inh | FUS suppressor
O=C(CCc1ccccc1-c1ccccc1CCNC(=O)c1cccc(F)c1)NCc1ccccc1 | / | / | / | i
CC1(C(=O)Nc2cnc3ccccc3c2)CCN1C(=O)CC(c1ccccc1)c1ccccc1 (configuration not stated) | i | 0.9% | 17.8µM* | ?
CCCCNC(=O)CSc1c2c(nc3ccc(Cl)cc13)CCCC2 | i | / | ? | i
O=C(/C=C/c1ccccc1)N1CCC(c2ccccc2)C1 (configuration not stated) | i | 10.1% | 11.2µM* | /
Brc1c(CSc2nc3ccccc3o2)nc2ncccn12 | i | 8.6% | 12.6µM* | i
Nc1cc(N2CCCCC2)c(Cl)cc1[N+](=O)[O-] | i | 0.6% | 12.6µM* | i
Fc1ccc(Br)cc1SCCc1ccncc1 | i | -3.8% | 11.2µM* | i
O=C(Nc1ccc(F)cc1)c1ccc(CSc2ccccc2)o1 | i | -11.9% | 15.8µM* | i
CCOC(=O)n1c(=O)oc2ccc(Cl)cc21 | i | 1.4% | 10µM* | i
O=C1OCC2=C1C(c1cccc(Cl)c1)CC(=O)N2c1ccc(C(F)(F)F)cc1 (configuration not stated) | i | -4.8% | -0.1% | i
O=C(c1ccccc1Cc1ccccc1)N1CCN(S(=O)(=O)c2ccccc2Br)CC1 | i | ? | 12.6µM* | i
C/C(=N\NC(=S)NCc1ccccc1)c1ccc2c(c1)OCCO2 | i | -1.7% | 12.6µM* | i
COc1ccc2c(CC(=O)Nc3nc(C)cs3)coc2c1 | i | -16.7% | 12.6µM* | i
Clc1ccc(-c2nnc3n2N=C(c2ccc(-c4ccccc4)cc2)CS3)c(Cl)c1 | / | / | / | i
CC(=O)Nc1nc(-c2ccc(Cl)cc2)ns1 | i | -17.5% | 12.6µM* | /
Cc1ccc(C(C)C)c(OCCSc2nc3ccccc3n2CC(O)CO)c1 (configuration not stated) | i | / | 35.5µM* | i
COc1ccc(-n2c(COc3ccc(C)cc3)nnc2SCC(=O)c2ccc(-c3ccccc3)cc2)cc1 | / | / | / | i
CNC(=S)Nc1ccc(C23CC4CC(CC(C4)C2)C3)cc1 | 7.08µM* | -7.0% | -6.0%[0.397 µM] | i
O=C(Nc1nc(-c2ccccn2)cs1)c1ncc(Cl)c(Cl)c1Cl | i | 7.94µM* | 3.55µM* | i
COc1ccc(-c2oc3cc(O)c(OC)c(O)c3c(=O)c2OC)cc1 | i | 3.5% | 0.0% | i
O=C(Nc1ccc(Cl)cc1)C1CCN(S(=O)(=O)c2ccc(Br)s2)CC1 | i | / | 14.2% | i
COCCNC(=S)N1CCC2CC1c1cc(-c3ccc4c(c3)OCO4)ccc12 (configuration not stated) | ? | 22.6% | 22.4µM* | ?
COc1ccc(NC(=O)CSc2c3c(nc4cc(Cl)ccc24)CCCC3)cc1OC | i | 8.8% | 12.8% | /
Cc1cc(N2CCOCC2)nc(SCC(=O)OCc2ccccc2)n1 | i | 2.2% | 3.2% | i
Cc1ccc(S(=O)(=O)N2CCN(c3ncnc4scc(-c5ccccc5)c34)CC2)cc1 | i | 8.8% | 15.8% | /
Cc1cccc(Nc2ncccc2C(=O)NCc2cccs2)c1C | i | -6.6% | 7.94µM* | i
O=C(OC12CCCN(C1)/C(=C/c1ccc(Cl)cc1)C2)c1ccno1 (configuration not stated) | / | / | / | i
Cc1ccc(C)c(NC(=O)CCC(=O)OC(C(=O)c2ccccc2)c2ccccc2)c1 (configuration not stated) | i | 9.8% | ? | i
O=C(c1ccc(-c2ccc(Cl)cc2Cl)o1)N1CCOCC1 | i | 5.1% | 17.8µM* | i

Bioassay records (PubChem BioAssay)
